The entries come from a sample that favours hits as a whole.
NTMT1 inh: Primary qHTS for Inhibitors of N-terminal methyltransferase 1 (NTMT1): MTaseGlo Assay; N-terminal Xaa-Pro-Lys N-methyltransferase 1 (Homo sapiens), Q9BV86; NTMT1 MTase-Glo SAH luminescence, purified enzyme; Potency, µM (doses to about 114 µM), inactives show top-dose activity change, negative = inhibition, hits mostly inhibitors; hit rate 2.5% among 59,000; AID 1645870, 2021;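 note: potency is the fitted concentration of half-maximal effect; plate controls were DMSO vehicle for no effect and no enzyme for full effect; nearly all actives have a fitted effect of over 65% in size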
Target sequence (Q9BV86 whole entry, looked up): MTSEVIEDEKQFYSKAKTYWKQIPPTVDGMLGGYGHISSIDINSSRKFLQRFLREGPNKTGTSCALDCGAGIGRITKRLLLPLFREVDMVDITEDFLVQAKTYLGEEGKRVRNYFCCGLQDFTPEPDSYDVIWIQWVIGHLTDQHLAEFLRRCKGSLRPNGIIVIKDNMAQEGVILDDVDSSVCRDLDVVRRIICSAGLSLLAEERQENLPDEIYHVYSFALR
FH mod: Identification of activators of human fumarate hydratase by quantitative high-throughput screening | Fumarate hydratase, mitochondrial (Homo sapiens), P07954 | FH coupled MDH/diaphorase resazurin fluorescence, 15 min | hit rate 0.22% among 54,000 | Potency, µM (top dose mostly 79.9 µM), inactives show at the highest dose activity change, negative = inhibition, most hits filed as inhibitors; note: potency is the fitted concentration of half-maximal effect; % is set by controls: 0 for no effect and ±100 for the full control effect; the screen sought activators but most active calls are inhibition curves; nearly all actives have a fitted effect of over 45% in size
p53null 39C tox: qHTS Screen for Compounds that Selectively Target Cancer Cells with p53 Mutations: Cytotoxicity of p53 Null Cells at the Nonpermissive Temperature | H1299 p53-null (neo) cells, 39C, ATPlite viability, 24 h | Potency, µM (titrated, usually from 46.1 µM), for the others: at the highest dose activity, negative = cell killing, most hits filed as cytotoxic | hit rate 0.97% among 55,000 | AID 904, 2007;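 note: potency is the fitted concentration of half-maximal effect; 0% = DMSO only and -100% = full killing by 100 µM tamoxifen; nearly all actives have a fitted effect of over 50% in size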
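Cells seeded at 600/well, 37C overnight. Compound added (up to 46 uM), plates shifted to 39C for 24 hr. ATPlite added, luminescence read after 20 min at room temperature.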
SKOV3 invasion: Primary qHTS assay for Inhibitors of ovarian cancer metastasis using an organotypic tumor microenvironment (TME) model; SKOV3ip1-GFP adhesion/invasion on 3D omental model, fluorescence; hit rate 0.1% among 46,000; AID 1963576, 2024; Potency, µM (series often up to 45.8 µM), without a hit: top-dose activity change, negative = inhibition, most hits filed as inhibitors;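 note: potency is the fitted concentration of half-maximal effect; plate controls were DMSO wells for no effect and tomatine positive control wells for full effect; nearly all actives have a fitted effect of over 65% in size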
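Primary human omental fibroblast/mesothelial 3D culture pre-formed 48 h. SKOV3ip1-GFP cells added with compounds (0.36-46 umol/L), incubated 2 h RT/16 h 37 C, fixed; GFP cells quantified at 488/509 nm.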
p53null 32C kill: qHTS Screen for Compounds that Selectively Target Cancer Cells with p53 Mutations: Cytotoxicity of p53 Null Cells at the Permissive Temperature; H1299-neo p53 null cells, ATP luminescence, 24 h, 32C; Potency, µM (titrated, usually from 46.1 µM), inactives show top-dose activity change, negative = cytotoxicity, actives largely listed as cytotoxic; hit rate 0.62% among 55,000; AID 903, 2007;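 note: potency is the fitted concentration of half-maximal effect; 0% = DMSO only and -100% = full killing by 100 µM tamoxifen; nearly all actives have a fitted effect of over 55% in size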
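Overnight 37C seeding (600 cells/well) of H1299-neo preceded a 24 hr, 32C exposure to compounds up to 46 uM. ATP levels, read by luminescence after 20 min at RT, indicated surviving cells.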
CLK4 inh: Confirmation Assay for Inhibitors of CDC-like Kinase 4 (Kinase-Glo Assay): SAR round 2; recombinant Clk4, Kinase-Glo ATP luminescence, 4.5 h; hit rate 90% among 90; shares compounds with NTMT1 inh; Potency, µM (doses to about 76.9 µM), for the others: top-dose activity, negative = inhibition, hits mostly inhibitors
USP2a K63: Confirmation Assay for Inhibitors of Ubiquitin-specific Protease USP2a Using CHOP2 as the Reporter: K633 | shares compounds with NTMT1 inh | USP2 cleavage of DiUb K63-3IQF, fluorescence kinetic | Potency, µM (highest dose often 57.5 µM), without a hit: at the highest dose activity change, negative = inhibition, hits mostly inhibitors | hit rate 80% among 30
Casp6 inh: qHTS for Inhibitors of Ubiquitin-specific Protease USP2a Using CHOP2 as the Reporter: Caspase 6 Assay | shares compounds with NTMT1 inh | 30 tested, under 10 active | Caspase 6 enzyme, Caspase-Glo 6 luminescence | activity change, negative = inhibition, % at 46.1 µM
HSD17B4 inh: Extended Characterization of HPGD Inhibitors: Counterscreen Against HSD17b4 | shares compounds with NTMT1 inh | purified HSD17B4, estradiol/NAD+, NADH fluorescence | Potency, µM (titrated, usually from 57.1 µM), without a hit: at the highest dose activity change, negative = inhibition, usual class: inhibitors | hit rate 10% among 230
ALDH1A1 counter: Extended Characterization of HPGD Inhibitors: Counterscreen Against ALDH1A1. shares compounds with NTMT1 inh. recombinant ALDH1A1, NADH fluorescence, propionaldehyde/NAD+. Potency, µM (doses to about 57.1 µM), for inactives: at the highest dose activity change, negative = inhibition, usual class: inhibitors. hit rate 93% among 230
NNMT inh: Counterscreen qHTS for Inhibitors of N-terminal methyltransferase 1 (NTMT1): NNMT MTaseGlo assay; shares compounds with NTMT1 inh; NNMT MTase-Glo luminescence, SAH detection; Potency, µM (doses to about 57.1 µM), for inactives: at the top dose activity, negative = inhibition, usual class: inhibitors; hit rate 10% among 120; AID 1645878, 2021
Target sequence (P40261 whole entry, looked up): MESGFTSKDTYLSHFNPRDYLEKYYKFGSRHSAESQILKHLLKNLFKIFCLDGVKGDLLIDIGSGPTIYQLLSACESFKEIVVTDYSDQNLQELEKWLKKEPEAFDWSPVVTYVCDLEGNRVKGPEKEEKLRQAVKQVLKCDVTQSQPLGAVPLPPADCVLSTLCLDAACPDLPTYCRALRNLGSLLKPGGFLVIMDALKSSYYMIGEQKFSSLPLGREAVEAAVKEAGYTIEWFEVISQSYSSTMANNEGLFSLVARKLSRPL
An asterisk follows results filed as active; i = inactive; ? = inconclusive; nt = no result given; [ ] = dose if it differs, or a comment. Calls come from the whole dose curve; as a rule, active = well fitted curve in the direction sought with a large enough effect; inconclusive = small, poorly fitted or top-dose-only effect, or another doubt; inactive = no such curve, though single readings can be large; an effect the other way counts as inactive or inconclusive.

SMILES | NTMT1 inh | FH mod | p53null 39C tox | SKOV3 invasion | p53null 32C kill | others
Cc1nc2cccnc2n1C1CCN(C(=O)Nc2ccccc2)CC1 | -13% | -2% | -7% | 0% | 2%
COc1cccc(OCCCN)c1-c1cc(Nc2cnc(C#N)cn2)n[nH]1 | 8.9µM* | 4% | nt | nt | nt | NNMT inh=-11%
CNC(=O)c1ccccc1Nc1cc(Nc2ccc(N3CCOCC3)cc2OC)ncc1C(F)(F)F | -1%[57.5 µM] | -10% | nt | nt | nt | NNMT inh=?
Cc1cc(F)ccc1S(=O)(=O)Nc1cnccc1C(=O)Nc1nc(-c2ccccc2)cs1 | 18% | nt | nt | nt | nt | USP2a K63=1.9µM*;Casp6 inh=3
COc1ccc(C(=O)Nc2cccc(-c3cn4ccsc4n3)c2)c(OC)c1 | -2% | -16% | -27% | i | ?
O=[N+]([O-])c1ccc(Oc2ccc3c(c2)CCC(c2ccccc2)O3)nc1 (centres undefined) | -24%[57.5 µM] | -2% | nt | nt | nt
CN1CCN(c2ncc3nc(-c4cn(C)c5ccccc45)c(=O)n(Cc4cccs4)c3n2)CC1 | nt | nt | nt | nt | nt | CLK4 inh=-9%
Cc1cc(Nc2cccc(C(F)(F)F)c2)ncn1 | -18% | -5% | -12% | 9% | -5%
CN(C)c1ccc(Nc2nc(N)n(C(=O)c3c(F)cccc3F)n2)cc1 | ? | -25%[53.3 µM] | nt | 18% | nt | NNMT inh=-13%
COCCN1CCC(C(=O)NO)(S(=O)(=O)c2ccc(Oc3ccc(OC(F)(F)F)cc3)cc2)CC1 | -1%[57.5 µM] | 8% | nt | nt | nt
C=C1CC[C@@H]2[C@@](C)(CO[C@@H]3O[C@H](CO)[C@@H](O)[C@H](O)[C@H]3O)[C@H](O)CC[C@@]2(C)[C@@H]1CC/C(C)=C/CO[C@@H]1O[C@H](CO)[C@@H](O)[C@H](O)[C@H]1O | 4%[12.6 µM] | 0%[20.6 µM] | nt | nt | nt
CC(=O)Nc1ccc(NC(=O)c2cc(-c3ccc4c(c3)OCCO4)on2)cc1 | -1% | 7% | ? | 2% | ?
CC/C(=C(\c1ccc(O)cc1)c1ccc(OCCNC)cc1)c1ccccc1 | 22µM* | -11% | nt | nt | nt | NNMT inh=?
O=C1CCCC2=C1C(c1ccccc1Cl)N=C(c1ccccn1)N2 (centres undefined) | 5% | nt | nt | nt | nt
Cc1ccc(S(=O)(=O)Nc2cc(C(F)(F)F)ccc2C(=O)Nc2nc(-c3ccccc3)cs2)cc1 | ? | nt | nt | nt | nt | USP2a K63=1.7µM*;Casp6 inh=-15
CCOC(=O)NNc1nncc2ccccc12 | -1%[57.5 µM] | -7%[53.3 µM] | nt | nt | nt
NC(=O)c1cccc(-c2cc(OC(=O)NC3CCCCC3)ccc2O)c1 | ? | -12% | nt | nt | nt | NNMT inh=-18%
CN1CCN(c2ccc(NC(=O)CN(C)Cc3c(O)ccc4ccccc34)cc2)CC1 | -6%[57.5 µM] | nt | nt | nt | nt
CCCCN(CCCC)CC(O)Cn1cc(/C=C/C(=O)c2ccccc2)c2ccccc21 (centres undefined) | 7% | -8% | ? | -4% | ?
Cc1cc(=O)oc2cc(OCC(=O)Nc3ccc(O)c(C(=O)O)c3)ccc12 | 11% | -21% | 2% | -7% | -7%
Cc1nc2c(C(=O)N(C)Cc3ccccc3)c[nH]n2c(=O)c1Cc1ccc(Cl)cc1 | 11% | 3% | 61% | i | 32%
CCOc1ccc(NC(=O)c2sc3nc4c(cc3c2N)CCCCCC4)cc1 | -4% | -5% | -14% | 7% | -16%

Compound activity: PubChem BioAssay, National Center for Advancing Translational Sciences (NCATS)
